Growth data for 16 compounds are collected here from PubChem BioAssay (NCI).

The panel holds about 83,000 compounds, 20% with a hit somewhere; the sample as a whole holds those more often.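 Activity criterion: percent growth below 10, measured after cells in 96-well plates were exposed to a single compound concentration for 48 hours.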 A number with no mark means an inactive call. Calls of active or inactive are those of the source.

Experiment in all cases: NCI-60 one-dose screen, 48 h (100 = growth as untreated, 0 = no growth, -100 = all killed)
Holding throughout (details): 10 µM unless noted

Assay [1] relates to SR leukemia.
In assay [2] the test system is OVCAR-8 ovarian.
Assay [3] concerns OVCAR-5 ovarian.
The subject of assay [4] is OVCAR-4 ovarian.
Assay [5] has as its system SK-OV-3 ovarian.
Assay [6] relates to IGROV1 ovarian.
In assay [7] the test system is OVCAR-3 ovarian.
Assay [8] has as its system HS 578T breast.
The subject of assay [9] is NCI/ADR-RES ovarian.
In assay [10] the test system is T-47D breast.
Assay [11] relates to BT-549 breast.
The test system of assay [12] is MDA-MB-435 melanoma.
Assay [13] relates to SW-620 colon.
The subject of assay [14] is MCF7 breast.
For assay [15], the system named is HCT-116 colon.
Assay [16] concerns HCC-2998 colon.
In assay [17] the test system is KM12 colon.

Consider `Oc1c(I)cc(I)cc1CNCCCN(Cc1ccccn1)Cc1ccccn1`, for which the growth was 4.38% (active) in assay [1]; -11.2% (active) in [2]; -44.9% (active) in assay [3]; -94.3% (active) in assay [4]; -73% (active) in assay [5]; -79.5% (active) in assay [6]. Besides, the growth in assay [7] was -69.9% (active); in assay [8] it was -21.7% (active); in assay [9], -17.1% (active); in assay [10], -57% (active); in assay [11] it was -73.2% (active); in assay [12], -90.7% (active). Further, the growth in [13] was -61.9% (active); in assay [14] it was -56.3% (active); in assay [15], -87% (active); in [16], -82.5% (active); in [17] it was -85.1% (active).
Turning to `O=c1c2cccc(F)c2sc2c(NCCCNCCO)nc3ccccc3c12`, the growth in [1] is -16.6% (active); in [2] it was 32%; in assay [3] it was 61.8%; in assay [4], 34.9%; in assay [5] it was 56.2%; in assay [6] it was 24.2%. For the same compound, the growth in [7] was 30.1%; in [8], 37.8%; in assay [9] it was 31.5%; in [10] it was 51.8%; in assay [11] it was 72.6%; in assay [12], 6.93% (active). The growth in [13] was -68.1% (active); in assay [14], 20.2%; in [15] it was 0.842% (active); in [16], -51.7% (active); in [17] it was 9.05% (active).
Take `NCCCNc1nc2ccccc2c2c(=O)c3cc(F)cc(Cl)c3sc12`: the growth in assay [1] was -17.3% (active); in [2], 5.77% (active); in [3], 96.6%; in [4] it was -65.3% (active); in assay [5], 102%; in assay [6], 80%. The growth in [7] is 102%; in assay [8] it was 88.3%; in assay [9] it was 85.5%; in assay [10], 88.4%; in assay [11], 104%; in assay [12], 26%. Besides, the growth in [13] was -49.3% (active); in assay [14] it was 68.3%; in [15], -60.2% (active); in assay [16] it was 84.3%; in assay [17], 72.7%.
`CNC(=O)c1cc(-n2ccc3cc(NC(=O)c4ccc(N5CCOCC5)c(C(F)(F)F)c4)ccc32)ccn1`: the growth in [1] is 24.8%; in assay [2], 27.7%; in assay [3], 79.1%; in assay [4], 64.4%; in assay [5] it was 91.2%; in assay [6], 77.7%. The growth in assay [7] is 63.9%; in assay [8], 47.1%; in assay [9] it was 45.7%; in assay [10] it was 25.8%; in assay [11] it was 43.8%; in [12], 76.4%. In addition, the growth in assay [13] was 75.9%; in [14], 60.6%; in assay [15], 38.7%; in assay [16], 63.8%; in assay [17], 17.7%.
With `NCCCNc1nc2ccccc2c2c(=O)c3cc(OC(F)(F)F)ccc3sc12`, the growth in assay [1] is -31.1% (active); in assay [2] it was -0.0816% (active); in assay [3] it was 76%; in assay [4] it was -58.3% (active); in assay [5], 89.9%; in assay [6], 35.4%. The growth in assay [7] is -73.3% (active); in assay [8] it was 1.28% (active); in assay [9], -29% (active); in assay [10], -9.69% (active); in assay [11], 93.1%; in assay [12] it was -79.2% (active). Moreover, the growth in assay [13] was -75.8% (active); in [14], -70.1% (active); in assay [15], -83.4% (active); in [16] it was -88.1% (active); in assay [17] it was -89.3% (active).
Turning to `CCN(CC)CCNc1nc2ccccc2c2c(=O)c3cc(Cl)ccc3sc12`, the growth was -2.52% (active) in assay [1]; 64.4% in assay [2]; 81.6% in assay [3]; 46.5% in [4]; 54% in assay [5]; 56.1% in assay [6]. Moreover, the growth in [7] was 51.3%; in assay [8] it was 67.6%; in assay [9], 27.1%; in assay [10] it was 60.4%; in assay [11] it was 94%; in assay [12], 15.6%. Moreover, the growth in assay [13] is 17.2%; in assay [14], 52.3%; in assay [15] it was 20.5%; in assay [16], 14.2%; in assay [17] it was 26.5%.
`Cn1cc(-c2cc3ncnc(Nc4ccc(CC(=O)Nc5cc(C(C)(C)C)nn5C)cc4)c3s2)cn1`: the growth in assay [1] is 8.15% (active); in assay [2], 35.9%; in assay [3] it was 102%; in [4] it was 28.1%; in [5], 29.3%; in assay [6] it was 28.9%. Further, the growth is 61.4% in assay [7]; 32.3% in assay [8]; 101% in assay [9]; 12.1% in [10]; 45.7% in assay [11]; 58.4% in assay [12]. For the same compound, the growth in [13] is 63%; in assay [14] it was 54.8%; in assay [15] it was 39.2%; in assay [16], 80.8%; in assay [17], 16.7%.
In the case of `NCCCNc1nc2ccccc2c2c(=O)c3cccc(F)c3sc12`, the growth in assay [1] is -16.7% (active); in assay [2], 29%; in [3] it was 66.9%; in assay [4], 26.2%; in assay [5], 58.5%; in assay [6], 32.5%. Also, the growth in assay [7] is 18.5%; in assay [8], 52.4%; in [9] it was 30.3%; in assay [10] it was 60.3%; in assay [11], 91.2%; in [12] it was 16.5%. Also, the growth in assay [13] is -62.5% (active); in assay [14], 19.9%; in assay [15], -72.5% (active); in assay [16] it was -46% (active); in assay [17], 4% (active).
Take `CN(C)CCN1CCN(c2ncccc2C2Nc3ccccc3-n3cccc32)CC1` (configuration not stated): the growth in assay [1] is 98.3%; in [2], 101%; in [3] it was 100%; in assay [4] it was 113%; in assay [5], 107%; in assay [6], 105%. Further, the growth in assay [7] is 115%; in assay [8], 95.7%; in assay [9], 104%; in [10], 90.1%; in [11] it was 92.3%; in [12], 101%. Besides, the growth in [13] was 97.8%; in assay [14] it was 101%; in assay [15] it was 105%; in assay [16] it was 114%; in [17] it was 105%.
For `O=C1c2cccc3cccc(c23)C(=O)N1Nc1nc(NC2CCCCC2)nc(N2CCOCC2)n1`, the growth in assay [1] was 91%; in [2], 99%; in [3], 95.6%; in [4] it was 106%; in assay [5] it was 95.7%; in assay [6] it was 90.3%. Further, the growth in assay [7] was 103%; in [8] it was 99.4%; in assay [9], 99.8%; in assay [10], 88.4%; in assay [11], 110%; in assay [12], 103%. Also, the growth in assay [13] is 98.1%; in assay [14], 89.3%; in assay [15] it was 93.6%; in assay [16] it was 111%; in assay [17] it was 98.9%.
In the case of `O=c1c2cc(F)cc(Cl)c2sc2c(NCCCNCCO)nc3ccccc3c12`, the growth was -6.83% (active) in [1]; 95.7% in [2]; 93.7% in assay [3]; 79.1% in assay [4]; 93.9% in assay [5]; 79.4% in [6]. Besides, the growth in assay [7] is 96.1%; in assay [8], 88.1%; in [9], 89.2%; in assay [10] it was 101%; in [11] it was 82.4%; in assay [12], 61.1%. The growth in assay [13] is -32% (active); in assay [14] it was 64.6%; in [15], 65.1%; in assay [16] it was 60.9%; in [17] it was 66.7%.
With `NC(=O)C1(Nc2ccc(Br)cc2)CCCC1`, the growth in [1] is 84.3%; in assay [2], 102%; in assay [3], 96.7%; in assay [4] it was 115%; in assay [5] it was 103%; in assay [6], 108%. Also, the growth was 113% in [7]; 111% in assay [8]; 111% in assay [9]; 98.9% in [10]; 104% in assay [11]; 105% in [12]. In addition, the growth in assay [13] was 106%; in assay [14], 92.2%; in assay [15] it was 105%; in [16], 116%; in assay [17], 109%.
In the case of `O=C(Nc1ccc(Br)cc1F)c1cc(Br)ccc1O`, the growth in assay [1] is 4.87% (active); in assay [2], 11.6%; in assay [3], 25.3%; in assay [4], 22.4%; in assay [5] it was 12%; in assay [6], 15.3%. Further, the growth in [7] is 5.37% (active); in assay [8], 4.22% (active); in assay [9], 7.36% (active); in assay [10], -5.16% (active); in assay [11], -6.02% (active); in assay [12] it was 3.11% (active). The growth in assay [13] was 8.55% (active); in assay [14], 6% (active); in assay [15], 5.39% (active); in assay [16], 12.4%; in [17], 3.17% (active).
Consider `Cc1c(C(=O)NCCN2CCOCC2)cn2ncnc(Oc3ccc(NC(=O)Nc4ccc(Cl)c(C(F)(F)F)c4)cc3)c12`, for which the growth was 1.03% (active) in assay [1]; 33% in assay [2]; 53.3% in assay [3]; 31.7% in assay [4]; 30.6% in assay [5]; 39.3% in [6]. Besides, the growth in assay [7] was 16%; in assay [8], -23.8% (active); in assay [9], 82.1%; in assay [10] it was 15%; in [11], 45.6%; in assay [12] it was 18%. In addition, the growth in assay [13] was 0.917% (active); in assay [14], 7.07% (active); in [15], 8.49% (active); in assay [16], 51.1%; in [17], 19.6%.
For the compound `NCCCNc1nc2ccccc2c2c(=O)c3cc(C(F)(F)F)ccc3sc12`, the growth in [1] is -14.9% (active); in assay [2] it was 0.22% (active); in [3], 69.8%; in [4], -45% (active); in [5], 84.3%; in [6], 34.8%. The growth in assay [7] was -72.4% (active); in [8], 12.2%; in assay [9] it was -15.9% (active); in assay [10], 27.2%; in [11], 87.7%; in [12] it was -80.9% (active). Besides, the growth was -74.5% (active) in [13]; -49.4% (active) in [14]; -70.4% (active) in assay [15]; -84.6% (active) in assay [16]; -76.7% (active) in [17].
With `COc1cc2cc(Oc3ccc(NC(=O)Nc4cc(C(F)(F)F)cc(C(F)(F)F)c4)cc3)c(C)nc2cc1OCCN1CCOCC1`, the growth in assay [1] is -34.9% (active); in [2], 17.2%; in assay [3], 46.6%; in assay [4], 17.9%; in assay [5], 22.7%; in [6], 33.5%. Further, the growth is 9.29% (active) in [7]; 60.6% in assay [8]; 9.17% (active) in [9]; 26.1% in assay [10]; 68.1% in [11]; 22.3% in assay [12]. Besides, the growth is 20.3% in [13]; 7.15% (active) in assay [14]; 10.3% in assay [15]; 38.6% in assay [16]; 13.3% in [17].
